Each compound was assayed on Plasmodium falciparum (assay: GSK_TCMDC: Inhibition of Plasmodium falciparum 3D7 in whole red blood cells, using parasite LDH activity as an index of growth. Test compounds present at 2uM).
Assay type: functional
CNC(=O)c1cnc(Nc2ccc(OCC(O)CN(C)C)cc2)nc1Nc1cccc([N+](=O)[O-])c1.O=C(O)C(F)(F)F (configuration not stated) gave an Inhibition of 100%.
O=C(/C=C/c1ccc(Cl)c(Cl)c1)NCCCCCN1CC[C@H](NC(=O)c2sc3ccccc3c2Cl)C1 was tested, and the Inhibition was 97%.
COc1ccc2nccc(N3CCC(CCNCc4ccc5c(n4)NC(=O)CO5)CC3)c2c1.Cl was tested, and the Inhibition was 100%.
Work on CCc1cn(CCS(C)(=O)=O)c2ccc(C(=O)N[C@@H](Cc3ccccc3)[C@H](O)CNC(C)(C)CCCC(C)C)cc12.O=CO yielded an Inhibition of 87%.
Work on Cc1[nH]c2ccc(O)cc2c1C1CCN(CCCCCNC(=O)/C=C/c2ccc(Cl)c(Cl)c2)CC1 yielded an Inhibition of 100%.
Work on O=C(c1cccc(-c2noc(C(F)(F)F)n2)c1)N1CCN(c2ccncc2)CC1 yielded an Inhibition of 90%.
In the case of O=C(O)C(F)(F)F.c1ccc(CN2CCC(NCc3ccccc3-c3ccc(CNCc4ccc5c(c4)OCO5)cc3)CC2)cc1, the Inhibition is reported as 100%.
Compound Cl.Nc1nc(N)c2c(n1)CCc1cc(Br)ccc1-2 has an Inhibition of 87%.
In the case of CC(C)C(=O)NC(c1cccs1)c1cc(Cl)c2cccnc2c1O (configuration not stated), the Inhibition is reported as 91%.
Compound COc1cccc(Nc2nccc(NCC(O)c3ccc(C(F)(F)F)cc3)n2)c1 (configuration not stated) has an Inhibition of 99%.
For COc1ccc(N2CCN(CCCCNC(=O)c3ccc(/C=C/c4ccc(Cl)c(Cl)c4)cc3)CC2)c(OC)c1, the Inhibition was 100%.
COc1cc(OC)cc(C(=O)N2CCOC(CCN3CCC(c4ccccc4)CC3)(c3ccc(Cl)c(Cl)c3)C2)c1 (configuration not stated) showed an Inhibition of 85%.
COc1cc(C(=O)N2CCN(C(C)C)CC2)ccc1CN(C)CCCN1CCN(c2cccc(Cl)c2Cl)CC1.Cl gave an Inhibition of 100%.
O=c1cc(NCCCNCc2cccc(I)c2)[nH]c2ccccc12 was tested, and the Inhibition was 90%.
With Cc1cc(C(=O)Nc2ccc(-c3ccccc3)cc2)no1 the Inhibition was 90%.
With COc1ccnc(NCCCNCc2cn(S(=O)(=O)c3ccccc3)c3ccccc23)c1 the Inhibition was 99%.
O=C(Cc1c[nH]cn1)Nc1cccc(-c2ccc(-c3nc4cc(C(F)(F)F)ccc4[nH]3)cc2)c1 was tested, and the Inhibition was 100%.
Compound Cc1cccc2nc(-c3ccc(-c4ccc(CN5CCCC5CN)cc4)cc3)[nH]c12.O=C(O)C(F)(F)F (configuration not stated) has an Inhibition of 99%.
CC(=O)Nc1nc(C(=O)Nc2cccc(-c3cccc(-c4nc5ccccc5[nH]4)c3)c2)cs1 showed an Inhibition of 100%.
CCCOc1ccc(CNCCCCCCNCc2ccc(OCCC)c3ccccc23)c2ccccc12.CS(=O)(=O)O gave an Inhibition of 100%.
Compound N=C(N)Nc1nc(-c2cccc(NC(=O)NCc3ccc(OC(F)(F)F)cc3)c2)cs1 has an Inhibition of 100%.
Cc1nnc(-c2ccc3ccccc3c2)c2cn(-c3cccc([N+](=O)[O-])c3)nc12 was tested, and the Inhibition was 91%.
With Cn1nc(C(F)(F)F)c(-c2ccc(Br)cc2)c1NC(=O)Nc1ccc(F)cc1F the Inhibition was 99%.
In the case of CCCN1CCN(c2ccccc2NS(=O)(=O)c2ccc(C(=O)Nc3ccc(Cl)cc3)cc2)CC1.O=C(O)C(F)(F)F, the Inhibition is reported as 84%.
CCN(CC)CCCC(C)Nc1c2ccc(Cl)cc2nc2ccc(OC)cc12.Cl.O (configuration not stated) was tested, and the Inhibition was 100%.
CC1CC(NCCCNc2cc(=O)c3ccccc3[nH]2)c2c1cc(Cl)c(Cl)c2Cl (configuration not stated) gave an Inhibition of 98%.
In the case of CCc1nc(N)nc(N)c1-c1ccc2c(c1)CCCC2, the Inhibition is reported as 95%.
O=C(Cc1ccc[n+]([O-])c1)Nc1cccc(-c2cccc(-c3nc4cc(C(F)(F)F)ccc4[nH]3)c2)c1 showed an Inhibition of 92%.
Work on O=C(Nc1ccsc1C(=O)NC1CCCCC1)c1ccc(F)cc1 yielded an Inhibition of 86%.
COC(=O)c1cccc(CNCc2ccc(-c3ccc(-c4nc5cccc(C)c5[nH]4)cc3)cc2)c1.O=C(O)C(F)(F)F gave an Inhibition of 100%.
In the case of C[C@@H](CC1CCCCC1)NCc1cccc(NS(=O)(=O)c2ccc(O)c(-c3ccno3)c2)c1.Cl, the Inhibition is reported as 88%.
Work on CC(C)NCc1ccc(-c2ccc(-c3nc4cc(C(F)(F)F)ccc4[nH]3)s2)cc1.O=C(O)C(F)(F)F yielded an Inhibition of 100%.
For O=C(/C=C/c1ccc(Cl)c(Cl)c1)NCC1CCN(Cc2ccc(O)cc2)CC1.O=C(O)C(F)(F)F, the Inhibition was 98%.
For CC(=O)Nc1ccc(NC(=O)c2cc(-c3cc(Cl)ccc3O)n[nH]2)cc1, the Inhibition was 100%.
In the case of Cc1cc(NC(=O)Nc2ccc(C(C)(C)C)cc2)c2ccccc2n1, the Inhibition is reported as 100%.
CCOc1cc(C(=O)NC2CCN(Cc3ccccc3)CC2)ccc1-c1nc2cc(Cl)c(F)cc2[nH]1 was tested, and the Inhibition was 100%.
CCCN(Cc1nnc(-c2ccco2)o1)C(=O)C1CCN(c2ncc(C(F)(F)F)cc2Cl)CC1 gave an Inhibition of 98%.

Reference: ChEMBL document CHEMBL1157539, “Thousands of chemical starting points for antimalarial lead identification” (Nature, 2010)
